Bioassay records as filed in PubChem.
CHX counter: Cycloheximide Counterscreen for Small Molecule Inhibitors of Shiga Toxin; cell reporter, cycloheximide protein synthesis inhibition counterscreen; max response, %; 300,000 compounds, 12% hits; AID 2314, 2010; in the data active means max response mostly above about 13%, no sharp cut-off; inactive means mostly below about 14%; further: read at 38.3 µM for the half of the compounds with a filed dose
FMDV antiviral: High Throughput Screening for Foot and Mouth Disease Virus Antivirals | FMDV antiviral cell-based qHTS | AID 1159524, 2015 | Potency, µM (highest dose often 57.9 µM), actives largely listed as inhibitors | 410,000 compounds, 1.2% hits; calls by dose curve; tested in HEK293T cells; further: read-out not given here; nearly all actives have a fitted effect of over 45% in size
Sm TGR block: qHTS Assay for the Inhibitors of Schistosoma Mansoni Peroxiredoxins | Potency, µM (highest dose often 114 µM), most hits filed as inhibitors | 360,000 compounds, 3% hits | Schistosoma mansoni thioredoxin glutathione reductase (TGR), Q962Y6 | AID 485364, 2010 | purified TGR, DTNB reduction, TNB absorbance 405 nm; active means well fitted inhibition curve with a large enough effect; inconclusive means small, poorly fitted or top-dose-only effect; inactive means no such curve, though single readings can be large or run the other way; further: nearly all actives have a fitted effect of over 60% in size
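TGR 20 nM + NADPH 100 uM (dispensed conc.), cpd preinc 15 min RT; start with NADPH (500 uM addition) then DTNB (15 mM addition). Kinetic TNB absorbance, 405 nm filter. Four-parameter Hill fit across titration.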
Shiga toxin inh: A qHTS for Small Molecule Inhibitors of Shiga Toxin; Vero cells, Shiga toxin protein synthesis inhibition reporter; inhibition, % at 38.7 µM; 290,000 compounds, 9.2% hits; AID 2315, 2010; in the data active means inhibition mostly above about 28%, no sharp cut-off; inactive means mostly below about 43%
Numbers stand for hits; - = inactive; ? = inconclusive; . = not tested or not shown; + = active, no number. An excerpt weighted towards active compounds, which were near 12% of everything screened.

SMILES | CHX counter | FMDV antiviral | Sm TGR block | Shiga toxin inh
COC(=O)c1sc(N2C(=O)c3oc4ccc(C)cc4c(=O)c3C2c2ccc(OC)cc2)nc1C (stereo not given) | . | - | - | .
Cc1cccc(NC(=O)C(=O)NCCCc2ccccc2)c1 | 49.6 | . | - | 50.6
Oc1ccc2ccccc2c1CN1CCN(c2ccccc2F)CC1 | - | - | 11µM | -
CC(C)C[C@@H](C=O)NC(=O)[C@H](CC(C)C)NC(=O)[C@H](CC(C)C)NC(=O)OCc1ccccc1 | . | - | . | .
CCCOc1ccc(/C=N/Nc2ccccc2[N+](=O)[O-])c(OCCC)c1 | 28 | - | - | -
CCN(CC)c1ccc(S(=O)(=O)N2CCOCC2)cc1NC(=O)COC(=O)/C=C/c1ccccc1 | . | - | . | .
N#Cc1c(NC(=O)/C=C/C(=O)O)sc2c1CCN(Cc1ccccc1)C2 | - | - | 25µM | -
COc1ccc(C(C[N+](=O)[O-])c2c(-c3ccccc3)cc3ccccn23)cc1 (stereo not given) | 39.9 | - | - | -
O=C(NCc1ccccn1)Nc1ccccc1 | 42.8 | - | - | 82.0
COc1ccc2ccc(=O)oc2c1 | - | - | - | -
Cc1ccc(NC(=S)NNC(=O)c2ccccc2O)c(C)c1 | 33 | - | - | 97
Cc1c(C(=O)NCCn2ccc3ccccc32)cccc1[N+](=O)[O-] | - | - | - | -
O=C(Nc1cccc([N+](=O)[O-])c1)c1ccc(CSc2ccccc2)cc1 | - | - | - | -
Cc1cccc(N=Cc2c(O)n(C)c(=O)n(C)c2=O)c1 | - | - | - | 25
Cc1oc(-c2cccc(NC(=O)c3ccccn3)c2)nc1CNC(=O)C#Cc1ccccc1 | . | - | . | .
COc1ccc(-n2c(CNC(=O)c3cccc4ccccc34)nnc2SC)cc1 | . | - | . | .
CCc1ccc(NC(=O)C(CC)n2c(=O)c(-c3ccccc3NC(C)=O)nc3ccccc32)cc1 (stereo not given) | . | ? | - | .
C=CCOC(=O)c1[nH]c2c(c1C)C(=O)CC(c1cc(OC)c(OC)c(OC)c1)C2 (stereo not given) | - | 11.2µM | - | -
CCOC(=O)c1cccc(NC(=O)CC(c2cc(OC)c(OC)c(OC)c2)N2Cc3ccccc3C2=O)c1 (stereo not given) | . | - | - | .
COc1ccc2c(c1)c1c(c(=O)n(-c3cccc(Cl)c3)c(=O)n1CC(=O)NCC1CCCO1)n2C (stereo not given) | . | - | - | .
Cc1cc(N2CCCCCC2)nc2ccccc12 | - | - | - | -
c1ccc(CSc2nnc(-c3ccco3)n2Cc2ccco2)cc1 | 37.5 | - | 44.7µM | -
Cc1ccc(Nc2nc(C(=O)N3CCC(C(=O)NCCN4CCOCC4)CC3)cs2)cc1 | - | - | - | -
CCC(O)c1cc2c(cc1NC(=O)c1cccs1)OCCO2 (stereo not given) | - | - | - | -
O=C1NC(=O)N(c2ccccc2)C(=O)/C1=C\c1ccccc1[N+](=O)[O-] | - | ? | 3.55µM | -
SMILES | CHX counter | FMDV antiviral | Sm TGR block | Shiga toxin inh
Cc1ccc(C)c2[nH]c(=O)c(C(c3nnnn3CCc3ccccc3)N3CCOCC3)cc12 (stereo not given) | - | - | - | -
N#Cc1c(NC(=O)c2cnn3cccnc23)sc2c1CCCC2 | - | - | . | -
COc1cc(SC)ccc1C(=O)OCC(=O)NCCC1=CCCCC1 | . | - | - | .
CCOC(=O)c1cc(C)sc1NC(=S)Nc1ccccc1 | - | - | ? | -
CCCCCc1c(-c2ccc(OC)cc2)ncn1CCc1ccccc1OC | . | 22µM | . | .
COc1ccc(C(=O)NNS(=O)(=O)c2ccc(OC)cc2)cc1 | - | - | - | -
Oc1ccc(Br)cc1-c1cc(-c2ccccc2)n[nH]1 | 16 | - | - | -
O=C(Nc1ccc(Cl)cn1)c1ccc([N+](=O)[O-])o1 | 45 | - | . | 119
Cc1ccc(CSc2ncn(-c3ccccc3)n2)cc1 | 36 | - | - | 86
CCOc1ccc(C(=O)Nn2cnnc2)cc1 | - | - | - | -
CCc1nnc(NS(=O)(=O)c2ccc(N/C=C/C(=O)c3ccc(C)cc3)cc2)s1 | 39 | - | - | 93
CC(C)CCOc1ccc(C(=O)NCCC(=O)N2CCOCC2)cc1 | 18.0 | - | - | 41.2
Cc1ccc(C(=O)N/N=C/c2ccc(-c3ccc(Br)cc3[N+](=O)[O-])o2)o1 | 18 | - | 50µM | -
Cc1ccc(NC(=O)CC2COc3ccccc3O2)cc1 (stereo not given) | 30.8 | - | - | 53.7
CS(=O)(=O)N1N=C(c2ccccc2)CC1c1ccc2c(c1)OCO2 (stereo not given) | 66.3 | - | - | 99.0
O=C1NC(=O)N(c2ccccc2)C(=O)/C1=C\c1ccc2c3c(cccc13)CC2 | - | . | 25.1µM | -
C#Cc1ccc2c(c1)C(=O)N(C)Cc1c(C(=O)OCCCOC(=O)c3ncn4c3CN(C)C(=O)c3cc(C#C)ccc3-4)ncn1-2 | - | . | . | -
N#CCSc1nc2ccccc2c2nc3ccccc3n12 | - | ? | - | +
